Here are results for 30 compounds from PubChem BioAssay (EPA / NIEHS).

Records with an inconclusive call do not appear. The source made the active and inactive calls. The calls were made as follows, unless noted: active = hit-call score of the fitted dose curve at least 0.9, where 1 is the maximum; inactive = score below 0.9.

The nature of assay [1]: CCTE_Simmons_MITO_basal_resp_rate: CCTE's HepG2 Seahorse XF Respirometric Screening Assay at Basal Respiratory State, Simmons Lab (AID 2284001). As to conditions: actives raise or lower the signal. The gist of the method: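 Readout is oxygen consumption rate after test compound injection, measured by Seahorse XF in HepG2 cells. Seven concentrations from 125 nM up to 100 uM final are tested, and activity in either direction is fitted against DMSO.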

The nature of assay [2]: CCTE_Simmons_MITO_max_resp_rate: CCTE's HepG2 Seahorse XF Respirometric Screening Assay at Maximal Respiratory State [uncoupled], Simmons Lab (AID 2284002). As to conditions: actives raise or lower the signal. The method in brief:
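HepG2 oxygen consumption was read on a Seahorse XF96 after FCCP uncoupler injection, following test compound injection; 7 concentrations, 125 nM–100 uM final, three biological replicates. Bidirectional fitting against DMSO vehicle baseline.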

A short description of assay [3]: CCTE_Simmons_MITO_inhib_resp_rate: CCTE's HepG2 Seahorse XF Respirometric Screening Assay at Inhibited Respiratory State [full ETC block], Simmons Lab (AID 2284006). As to conditions: actives raise or lower the signal. The gist of the method: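 Test chemicals at seven final concentrations (125 nM–100 uM) in three biological replicates, with DMSO as vehicle. HepG2 oxygen consumption was then tracked on a Seahorse XF96 for 72 min through FCCP and rotenone/antimycin A phases, with the inhibited-phase rate as the endpoint.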

A short description of assay [4]: CCTE_Harrill_HTTr_Viability_MCF7: CCTE's 6-hour Cell Viability Assessment for the High-Throughput Transcriptomics (HTTr) Platform, in MCF-7 cells cultured in DMEM + 10% fetal bovine serum, Harrill Lab (AID 2284010). The method in brief:
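Eight-point concentration series, six-hour exposure. Propidium iodide exclusion imaged to assess membrane integrity as a cytotoxicity readout; bidirectional fitting was done with DMSO as negative control and activity baseline.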

Assay [5] in a line: CCTE_Harrill_HTTr_Apoptosis_MCF7: CCTE's 6-hour Apoptosis Assessment for the High-Throughput Transcriptomics (HTTr) Platform, in MCF-7 cells cultured in DMEM + 10% fetal bovine serum, Harrill Lab (AID 2284011). The gist of the method: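 MCF-7 cells in DMEM + 10% fetal bovine serum were exposed to chemicals for 6 hours over an eight-point dilution series. Caspase-3/7 activation was imaged by high content imaging with CellEvent Caspase 3/7 Green; bidirectional fitting used DMSO as baseline.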

Assay [6] is described as follows: CCTE_Harrill_HTTr_CellCount_MCF7: CCTE's Cell Proliferation Assessment for the High-Throughput Transcriptomics (HTTr) Platform, Harrill Lab (AID 2284012; active = hit-call score of the fitted dose curve at least 0.9, where 1 is the maximum;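 also: intended direction is loss of nuclei count meaning fewer cells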). The gist of the method: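 For this full-screen endpoint, MCF-7 cultures received eight compound dilutions for six hours. Well nuclei counts from Hoechst imaging were analyzed relative to DMSO.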

The term AC50 denotes the concentration at which the activity in the assay is half-maximal. `Cc1cc(Cc2ccc(N)c(C)c2)ccc1N`: the outcome in assay [1] and in assay [3] was inactive. In addition, in assay [2], the AC50 is 50 µM (active).
On to `CCc1nc(N)nc(N)c1-c1ccc(Cl)cc1`, for which the result in assay [4], in assay [5] and in assay [6] was inactive.
`O=C(O)c1cccnc1`: the result in assay [4], in assay [5] and in assay [6] was inactive.
In the case of `O=C(O)c1[nH]n(-c2ccc(S(=O)(=O)O)cc2)c(=O)c1N=Nc1ccc(S(=O)(=O)O)cc1`, the result in assay [4] and in assay [5] was inactive.
Regarding `CCCCCCC(CCCCCCCCCCC(=O)OCC(COC(C)=O)OC(C)=O)OC(C)=O` (stereo not drawn), the outcome in assay [4] and in assay [5] was inactive.
With `CC(=O)O`, the outcome in assay [4], in assay [5] and in assay [6] was inactive.
Regarding `O=C1c2c(O)cccc2Cc2cccc(O)c21`, the result in assay [4], in assay [5] and in assay [6] was inactive.
As to `CC(C)(C)c1ccccc1`, the result in assay [4], in assay [5] and in assay [6] was inactive.
On to `CCCC[C@H]1CN(CC2CCOCC2)C(=O)OC12CCN(C1(C)CCN(C(=O)c3c(C)ncnc3C)CC1)CC2`, for which the outcome in assay [4], in assay [5] and in assay [6] was inactive.
With `C/C=C/C=C/C(=O)O`, the outcome in assay [4], in assay [5] and in assay [6] was inactive.
In the case of `O=C1NC(=O)C(c2ccccc2)(c2ccccc2)N1`, the result in assay [4], in assay [5] and in assay [6] was inactive.
As for `CCCCOC(=O)CCCCC(=O)OCCCC`, the outcome in assay [4], in assay [5] and in assay [6] was inactive.
Regarding `Cc1cn([C@H]2C=C[C@@H](CO)O2)c(=O)[nH]c1=O`, the outcome in assay [4], in assay [5] and in assay [6] was inactive.
As to `NC1CCCCC1`, the result in assay [4], in assay [5] and in assay [6] was inactive.
For the compound `CN(C)CCCN(C)CCCN(C)C`, the outcome in assay [4], in assay [5] and in assay [6] was inactive.
Turning to `O=[Si]=O`, the result in assay [4] and in assay [5] was inactive.
With `CC(=O)OC1CC(C)OC(C)O1` (stereo not drawn), the outcome in assay [4], in assay [5] and in assay [6] was inactive.
Consider `C=CCc1ccc(OC)c(OC)c1`, for which the outcome in assay [4], in assay [5] and in assay [6] was inactive.
As to `Cn1cnc2c1c(=O)[nH]c(=O)n2C`, the outcome in assay [4], in assay [5] and in assay [6] was inactive.
In the case of `CO[C@@H]1COCC[C@@H]1N[C@@H]1CC[C@@](C(=O)N2CCc3ncc(C(F)(F)F)cc3C2)(C(C)C)C1`, the result in assay [4] and in assay [5] was inactive.
Take `CC(C)c1cccc(C(C)C)c1NC(=O)NS(=O)(=O)c1cc(C(C)(C)O)co1`: the result in assay [4], in assay [5] and in assay [6] was inactive.
`O=NO`: the result in assay [4], in assay [5] and in assay [6] was inactive.
With `CC(=O)CC(c1ccccc1)c1c(O)c2ccccc2oc1=O` (stereo not drawn), the result in assay [4], in assay [5] and in assay [6] was inactive.
For `CCCCc1nc2cccnc2n1Cc1ccc(-c2ccccc2-c2nnn[nH]2)cc1`, the outcome in assay [4] and in assay [5] was inactive.
In the case of `COC(=O)CCCC(=O)OC`, the result in assay [4] and in assay [5] was inactive.
For `CS(=O)(=O)c1ccc([C@@H](C[C@H]2CCC(=O)C2)C(=O)Nc2cnccn2)cc1Cl`, the outcome in assay [4], in assay [5] and in assay [6] was inactive.
With `COC(=O)CCC(=O)OC`, the result in assay [4], in assay [5] and in assay [6] was inactive.
For the compound `CC(=O)[C@@]1(O)CC[C@H]2[C@@H]3CCC4=CC(=O)CC[C@]4(C)[C@H]3CC[C@@]21C`, the result in assay [4], in assay [5] and in assay [6] was inactive.
In the case of `CC1(C)C(=O)NC(=O)N1CO`, the result in assay [4] and in assay [5] was inactive.
Take `CC(=O)S[C@H](C(=O)N[C@H]1Cc2ccccc2[C@H]2CCC[C@@H](C(=O)O)N2C1=O)C(C)C`: the outcome in assay [4], in assay [5] and in assay [6] was inactive.
